Compound activity: PubChem BioAssay, Sanford-Burnham Center for Chemical Genomics
In the library only some 6.3% were active in any assay of this set; here they are far more common.
MPTP block: mitochondrial permeability transition pore inhibitors, primary screen, biochemical, isolated mouse mitochondria, absorbance; Ca2+ swelling absorbance, 30 min; inhibition, % at 10 µM; 1.4% of 360,000 active;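 active means inhibition of 50% or more, scaled per plate between neutral and stimulator controls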;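 further: 0% = DMSO wells given calcium and 100% = 1 mM EGTA wells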
tim23-1 inh: growth inhibitors of tim23-1 mutant yeast, primary screen, luminescence, uHTS | inhibition, % at 20 µM | S. cerevisiae tim23-1 growth, BacTiter-Glo luminescence, 24 h | 1.3% of 330,000 active;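 active means growth inhibition of the mutant yeast at or above 50%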;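 further: temperature-sensitive mutant grown at 25 °C; plate controls were DMSO-treated mutant yeast for no effect and medium wells lacking yeast for full effect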
tim10-1 inh: growth inhibitors of tim10-1 mutant yeast, primary screen, luminescence, uHTS | S. cerevisiae tim10-1 ts strain growth, BacTiter-Glo, 24 h | inhibition, % at 20 µM | 2.2% of 330,000 active;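 active means inhibition of at least 40%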;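 further: mutant grown at 25 °C; 0% = DMSO wells with yeast and 100% = wells holding no yeast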
TIM10 inh: growth inhibitors of isogenic TIM10 control yeast, primary screen, counter-screen for tim10-1 yeast inhibitor project, luminescence, uHTS | S. cerevisiae TIM10 strain growth, BacTiter-Glo luminescence, 24 h | inhibition, % at 10 µM | 1.4% of 330,000 active | AID 463195, 2010;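 active means inhibition of 40% or more at the single tested concentration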;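 further: wild-type TIM10 isogenic control strain grown at permissive 25 °C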
Mdm2 MdmX PPI: inhibitors of human Mdm2-MdmX association, primary screen, cell-based, luminescence, split luciferase, SaOS-2, uHTS. Protein Mdm4 (Homo sapiens) + E3 ubiquitin-protein ligase Mdm2 (Homo sapiens), …. SaOS-2 split-luciferase Mdm2/MdmX complementation. inhibition, % at 8 µM. 3% of 330,000 active. AID 485346, 2010;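 active means inhibition of at least 50% at 8 µM in the primary screen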
Target sequence (O15151 whole entry, looked up): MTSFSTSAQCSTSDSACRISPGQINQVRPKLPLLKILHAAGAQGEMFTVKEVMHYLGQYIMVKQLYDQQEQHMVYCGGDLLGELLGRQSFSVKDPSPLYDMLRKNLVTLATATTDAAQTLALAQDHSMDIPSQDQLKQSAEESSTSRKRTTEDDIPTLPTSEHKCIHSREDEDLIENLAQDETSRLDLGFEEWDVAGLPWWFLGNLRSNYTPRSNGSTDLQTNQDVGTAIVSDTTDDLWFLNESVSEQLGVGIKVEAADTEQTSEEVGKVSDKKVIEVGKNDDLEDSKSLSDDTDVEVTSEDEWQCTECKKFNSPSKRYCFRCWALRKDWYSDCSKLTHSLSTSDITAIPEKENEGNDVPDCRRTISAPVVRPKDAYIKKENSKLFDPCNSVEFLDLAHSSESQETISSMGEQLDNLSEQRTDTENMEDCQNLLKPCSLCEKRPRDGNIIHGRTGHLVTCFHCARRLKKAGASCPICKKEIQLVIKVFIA
Target sequence (Q00987 whole entry, looked up): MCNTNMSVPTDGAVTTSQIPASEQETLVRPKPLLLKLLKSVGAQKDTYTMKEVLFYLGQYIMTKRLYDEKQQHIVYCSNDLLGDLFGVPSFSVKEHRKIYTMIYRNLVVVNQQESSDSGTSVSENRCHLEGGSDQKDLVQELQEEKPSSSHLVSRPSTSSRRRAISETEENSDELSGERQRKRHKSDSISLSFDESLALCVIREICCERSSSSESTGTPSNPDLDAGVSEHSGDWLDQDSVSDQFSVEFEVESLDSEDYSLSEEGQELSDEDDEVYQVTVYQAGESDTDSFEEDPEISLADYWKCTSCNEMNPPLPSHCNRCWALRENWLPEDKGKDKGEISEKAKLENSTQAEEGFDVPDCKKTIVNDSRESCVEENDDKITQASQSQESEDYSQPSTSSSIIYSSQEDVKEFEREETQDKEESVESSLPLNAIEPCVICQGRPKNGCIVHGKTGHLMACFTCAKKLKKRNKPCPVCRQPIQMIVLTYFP
tim10-1 confirm: growth inhibitors of tim10-1 mutant yeast, confirmation, single concentration, luminescence, S. cerevisiae; shares compounds with tim10-1 inh; S. cerevisiae tim10-1 ts strain growth, BacTiter-Glo, 24 h; inhibition, % at 20 µM; 56% of 7,400 active;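 active means inhibition of yeast growth at or above a set limit in either of two repeat tests at 20 µM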;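 further: tim10-1 mutant grown at permissive 25 °C to find synthetic lethal compounds; 0% = DMSO yeast wells and 100% = medium wells without yeast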
TIM10 conf: growth inhibitors of wild-type TIM10 yeast, confirmation, counter-screen for tim10-1 synthetic lethality project, single concentration, luminescence, S. cerevisiae | shares compounds with TIM10 inh | inhibition, % at 10 µM | S. cerevisiae tim10 strain growth, BacTiter-Glo luminescence, 24 h | 63% of 4,600 active;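 active means inhibition of yeast growth at or above a set limit in either of two replicates at 10 µM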;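 further: this counterscreen used the strain with wild-type TIM10; 0% = yeast with DMSO and 100% = medium wells lacking yeast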
tim23-1 conf: tim23-1 mutant yeast growth inhibitors, confirmation, luminescence, single concentration. S. cerevisiae tim23-1 growth, BacTiter-Glo luminescence, 24 h. shares compounds with tim23-1 inh. 83% of 4,400 active. inhibition, % at 20 µM;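 active means inhibition above about 39% in either of two replicate wells at 20 µM, limit read from the data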;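 further: temperature-sensitive tim23-1 mutant grown at 25 °C; 0% = DMSO wells with yeast and 100% = medium wells without yeast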
Mdm2 MdmX conf: Mdm2-MdmX complex disruptors, retested hits, confirmation, luminescence, single concentration. Mdm2-MdmX binding, luminescent assay. inhibition, % at 8 µM. shares compounds with Mdm2 MdmX PPI. 55% of 10,000 active; in the data active means inhibition above about 40%
Full FLuc ctr: full-length luciferase signal inhibition, confirmation, counter-screen for Mdm2/MdmX interaction inhibitor project, cell-based, single concentration, SaOS-2. inhibition, % at 8 µM. SaOS-2 full-length luciferase counterscreen, luminescence. shares compounds with Mdm2 MdmX PPI. 77% of 6,200 active;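 active means mean inhibition at 8 µM reaching about 37%, which flags the compound as non-specific, limit read from the data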;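 further: p53-null SaOS-2 cells with luciferase driven by a doxycycline-inducible promoter; compound on cells about two nights before reading with doxycycline added after day one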
The depositor's hits bear a star; . = not tested or not shown.

SMILES | MPTP block | tim23-1 inh | tim10-1 inh | TIM10 inh | Mdm2 MdmX PPI | tim10-1 confirm | tim23-1 conf | Mdm2 MdmX conf | Full FLuc ctr | others
CC(=O)Nc1nc2ccccc2n1Cc1ccccc1C | -2 | 18 | 46* | 13 | 79* | 27 | . | 59* | 71*
CC(=O)c1cccc(NC(=O)NCc2ccc3c(c2)OCO3)c1 | 0 | 11 | 8 | -2 | 32 | . | . | . | .
CCN(CC)C(=O)C1=C(C)N(Cc2ccc(C(C)(C)C)cc2)C(=O)C(CC(=O)NC2CCCC2)C1 (stereo unspecified) | 0 | . | . | . | . | . | . | . | .
COc1cc(/C=C2\CC/C(=C\c3cc(OC)c(OC)c(OC)c3)C2=O)cc(OC)c1OC | 4 | 20 | 38 | 35 | 32 | . | . | . | .
Cc1ccc(Nc2cc(C)nn2-c2nc(C)cc(=O)[nH]2)cc1 | -3 | 68* | 63* | 76* | 98* | 47* | 52* | 100* | 2 | TIM10 conf=-17
CC(=O)Nc1ccc(C=C(C#N)c2ccc(C)cc2)cc1 | 0 | . | . | . | . | . | . | . | .
COc1ccccc1NC(=O)CCNC(=O)C1CCN(S(=O)(=O)c2ccccc2)CC1 | 0 | . | . | . | . | . | . | . | .
CCCc1c(C(=O)N/N=C/c2ccc3c(c2)OCO3)nnn1-c1nonc1N | 0 | . | . | . | . | . | . | . | .
Cc1nnc(N2C(=O)c3cccc4c([N+](=O)[O-])ccc(c34)C2=O)s1 | 3 | 67* | 85* | 36 | 61* | 64* | 68* | 37 | .
CC(C)N(CC(=O)Nc1ccc(Cl)cc1C(F)(F)F)C(=O)CCl | -2 | 55* | 47* | 67* | 63* | 59* | 54* | 11 | . | TIM10 conf=56*
OC[C@@H](O)C(O)[C@@H](O)CO (stereo partly specified) | 0 | . | . | . | . | . | . | . | .
O=C(Nc1ccc(Cl)cc1)N[C@@H]1CC[C@H](CCNS(=O)(=O)c2ccccc2F)O[C@@H]1CO | 1 | . | . | . | . | . | . | . | .
CC(C)CC1C(=O)N(Cc2cn(CC3CCCCC3)nn2)CCS(=O)(=O)N1Cc1ccc(-c2cccc(C#N)c2)cc1 (stereo unspecified) | -1 | . | . | . | . | . | . | . | .
COc1ccccc1Cc1c(-c2ccco2)nc2cc(C)c(Br)c(C)n12 | -1 | . | . | . | . | . | . | . | .
COCCNC(=O)C1(C)CCCN(C(=O)c2cccc(OC(F)(F)F)c2)C1 (stereo unspecified) | -2 | . | . | . | . | . | . | . | .
COc1ccccc1NS(=O)(=O)c1cc(-c2cnc(C3CC3)o2)ccc1C | -1 | 45 | 45* | -2 | 53* | 12 | . | 46* | 56*
COc1ccc(C(c2c(C)[nH][nH]c2=O)c2c(C)[nH][nH]c2=O)cc1Br | -1 | 35 | 14 | 39 | -4 | . | . | . | .
N/C(=N\OC(=O)N1CCOCC1)c1ccc(Cl)cc1 | -1 | 33 | 61* | 17 | 92* | 49* | . | 61* | 148*
COc1cccc(-n2nc(C#N)c(Cl)cc2=O)c1 | 0 | 62* | 68* | 55* | 100* | 56* | 63* | 100* | 51* | TIM10 conf=39*
C=C/C(C)=C/C[C@H]1C(=C)CCC2[C@](C)(C(=O)O)CCC[C@@]21C (stereo partly specified) | 1 | 7 | 2 | -21 | 3 | . | . | . | .
O=C(O)/C=C/C(=O)c1ccc2c(c1)CCc1ccccc1-2 | 0 | 48 | 58* | 27 | 67* | 54* | . | 26 | .
O=C(CS(=O)c1ccc(C(F)(F)F)cc1[N+](=O)[O-])Oc1ccccc1 (stereo unspecified) | 2 | 72* | 50* | 70* | 52* | 57* | 75* | 24 | . | TIM10 conf=46*
COC(=O)c1[nH]c2ccc(Br)cc2c1NC(=O)CN1CCCc2ccccc21 | 2 | 35 | 46* | 23 | 53* | 34* | . | 26 | .
COc1ccc(C(=O)O/N=C(\N)c2ccccc2)cc1OC | 0 | 23 | 51* | 19 | 62* | 53* | . | -10 | .
O=C(Sc1cccc2cccnc12)c1ccccc1Br | 2 | 89* | 56* | 53* | 97* | 72* | 67* | 90* | 4 | TIM10 conf=74*
SMILES | MPTP block | tim23-1 inh | tim10-1 inh | TIM10 inh | Mdm2 MdmX PPI | tim10-1 confirm | tim23-1 conf | Mdm2 MdmX conf | Full FLuc ctr | others
COc1ccc2[nH]c3c4c(ccc3c2c1)C(=O)C=CC4=O | 6 | 76* | 62* | 79* | 75* | 77* | -23 | 80* | 2 | TIM10 conf=99*
COc1ccc(-c2cc(C(=O)Nc3ccccc3N3CCOCC3)c3ccccc3n2)cc1OC | -2 | 14 | 42* | 30 | 53* | 25 | . | 58* | 75*
O=c1[nH]cnc2c1c(-c1ccccc1)cn2-c1ccccc1 | 1 | 34 | 34 | 24 | 19 | . | . | . | .
CC1=NN(c2ccccc2)C(=O)/C1=C\c1c(C)[nH]n(-c2ccccc2)c1=O | 47 | 7 | 12 | 11 | -4 | . | . | . | .
COC(=O)c1ccc(Sc2nnnn2-c2ccccc2)c([N+](=O)[O-])c1 | 0 | 42 | 50* | 25 | 68* | 35* | . | 49* | 23
COc1ccccc1C/C(N)=N/OC(=O)c1cccc([N+](=O)[O-])c1C | 0 | 78* | 46* | 83* | 57* | 33* | 74* | 36 | 102* | TIM10 conf=-32
Cc1ccc(O)c(C(=O)/C=C/c2ccc3c(c2)OCCO3)c1 | 2 | 41 | 55* | 59* | 52* | 54* | . | 24 | . | TIM10 conf=50*
CCc1nc2ccc(C(=O)NCCNC(C)=O)cn2c1N(CC)CCOC | -3 | . | . | . | . | . | . | . | .
N/C(Cc1ccc([N+](=O)[O-])cc1)=N\OC(=O)c1ccccc1Br | 1 | 62* | 52* | 88* | 60* | 56* | 88* | 30 | . | TIM10 conf=-8
COc1ccc(-c2oc3cccnc3c2C#CC2(O)CCCCC2)cc1 | 2 | 58* | 48* | 41* | 52* | 11 | 48* | 39 | . | TIM10 conf=26
O=C(c1ccccc1)N1CCCC(c2ccc(Cl)cc2)=N1 | 1 | 41 | 35 | 26 | -3 | . | . | . | .
